Assay outcomes: PubChem, National Center for Advancing Translational Sciences (NCATS)
Rows were chosen to be rich in hits. Some 12% of all compounds tested hit in one or more screens of this group.
BAZ2B inh – blocks human BAZ2B; Q9UIF8; AlphaScreen BAZ2B-H3K14Ac peptide displacement; Potency, µM (top dose mostly 114 µM), inactives show at the top dose activity change, negative = inhibition, hits mostly inhibitors; 360,000 compounds, 4.4% hits; AID 504333; note: potency is the fitted concentration of half-maximal effect; % is set by controls: 0 for no effect and ±100 for the full control effect; nearly all actives have a fitted effect of over 60% in size
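Multi-concentration screen (max 110 uM) measuring displacement of acetylated histone H3 peptide from BAZ2B by AlphaScreen, using 50 nM protein, 50 nM peptide and 10 ug/mL streptavidin donor plus Ni-chelate acceptor beads.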
HP1b chromo inh – HP1-beta chromodomain-methylated histone interaction inhibition. P83916. AlphaScreen HP1-beta / biotin-H3K9me3 peptide binding. Potency, µM (doses to about 114 µM), for inactives: at the highest dose activity change, negative = inhibition, usual class: inhibitors. 390,000 compounds, 0.56% hits. AID 540317; note: potency is the fitted concentration of half-maximal effect; nearly all actives have a fitted effect of over 70% in size
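AlphaScreen: HP1-beta (50 nM) preformed 30 min with biotin-H3(1-18)K9me3 peptide (50 nM) in PBS pH 7.4, 0.01% Tween-20. Compound added for 30 min at RT, then streptavidin donor/nickel chelate acceptor beads (10 ug/mL) for 30 min.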
JMJD2A Tudor – JMJD2A Tudor domain (human) inhibition; AlphaScreen JMJD2A-Tudor / H3K4me3 peptide binding; Potency, µM (top dose mostly 114 µM), for the others: at the highest dose activity change, negative = inhibition, most hits filed as inhibitors; 390,000 compounds, 4.4% hits; note: potency is the fitted concentration of half-maximal effect; % is set by controls: 0 for no effect and ±100 for the full control effect; nearly all actives have a fitted effect of over 50% in size
G9a block – blocks human histone lysine methyltransferase G9a; 350,000 compounds, 8.8% hits; Q96KQ7; AID 504332; G9a H3K9 monomethylation, AlphaScreen, 2 h; Potency, µM (series often up to 102 µM), inactives show top-dose activity, negative = inhibition, actives largely listed as inhibitors; note: potency is the fitted concentration of half-maximal effect; % is set by controls: 0 for no effect and ±100 for the full control effect; nearly all actives have a fitted effect of over 75% in size
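G9a (20 nM) preincubated 15 min RT with compounds, then 500 nM biotinylated H3K9 peptide and 20 uM SAM added; 2 h RT reaction. Monomethyl-H3K9 product detected by AlphaScreen with anti-H3K9me1 antibody, streptavidin donor and anti-rabbit IgG acceptor beads.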
PLK1 PBD block – inhibitors of human PLK1 polo-box domain binding. Plk1 PBD binding of FITC phosphopeptide, fluorescence polarization. Potency, µM, without a hit: max response, negative = inhibition, usual class: inhibitors. 360,000 compounds, 2.8% hits; note: potency is the fitted concentration of half-maximal effect; series mostly up to about 57 µM; % is set by controls: 0 for no effect and ±100 for the full control effect; nearly all actives have a fitted effect of over 65% in size
Target sequence (P53350 whole entry, looked up, the tested form may be a part): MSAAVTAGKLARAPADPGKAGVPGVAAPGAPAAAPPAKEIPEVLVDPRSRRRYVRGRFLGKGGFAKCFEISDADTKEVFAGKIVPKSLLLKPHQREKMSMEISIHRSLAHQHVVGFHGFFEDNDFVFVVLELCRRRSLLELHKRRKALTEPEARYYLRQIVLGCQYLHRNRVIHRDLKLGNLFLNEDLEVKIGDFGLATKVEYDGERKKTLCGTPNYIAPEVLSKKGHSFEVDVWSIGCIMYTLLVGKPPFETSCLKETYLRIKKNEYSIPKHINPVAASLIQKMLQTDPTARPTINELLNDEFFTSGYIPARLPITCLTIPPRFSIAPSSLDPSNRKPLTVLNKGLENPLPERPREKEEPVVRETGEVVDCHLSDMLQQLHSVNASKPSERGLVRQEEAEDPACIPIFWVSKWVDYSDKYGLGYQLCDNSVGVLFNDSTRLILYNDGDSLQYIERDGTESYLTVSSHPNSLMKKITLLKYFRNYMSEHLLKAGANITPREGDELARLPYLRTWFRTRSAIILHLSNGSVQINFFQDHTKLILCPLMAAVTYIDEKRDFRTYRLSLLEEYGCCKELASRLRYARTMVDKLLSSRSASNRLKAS
PI5P4Ka inh – blocks human PI5P4K alpha kinase activity | 330,000 compounds, 1.2% hits | P48426 | max response, % | AID 652105 | PI5P4Kalpha enzyme, ADP-Glo luminescence, 60 min; active compounds read low; active = max response of -50% or lower; inconclusive = between -30% and -50%; inactive = -30% or higher; note: value at the top dose of about 77 µM; % is set by controls: 0 for no effect and ±100 for the full control effect
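Enzyme plus substrate dispensed, test compounds pinned in, then ATP (5 microM final) added. After 60 min at RT, ADP-Glo reagent 1 for 45 min and reagent 2 for 30 min preceded luminescence imaging.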
An asterisk follows results filed as active; u = inconclusive; x = no result shown; ! = not active in a repeat; [ ] = another dose, or the depositor's remark. Unless noted, calls come from the whole dose curve; as a rule, active = well fitted curve in the direction sought with a large enough effect; inconclusive = small, poorly fitted or top-dose-only effect, or another doubt; inactive = no such curve, though single readings can be large; an effect the other way counts as inactive or inconclusive.

SMILES	BAZ2B inh	HP1b chromo inh	JMJD2A Tudor	G9a block	PLK1 PBD block	PI5P4Ka inh
CCc1ccc(CNC(=O)c2cnc3sc4cc(OC)ccc4n3c2=O)cc1	0%	39%	10%	-3%[59 µM]	x	x
C=CCOc1ccc(C2C(C(=O)c3ccc(C)o3)=C(O)C(=O)N2Cc2cccnc2)cc1 (stereo not drawn)	-9%	5%	u	40µM*	-6%	9
CC(=O)c1ccc(NC2=C(N3CCOCC3)C(=O)c3ccccc3C2=O)cc1	28µM*	28µM*	40µM*	x	-16%	x
CCN(CC)C(=O)C1CCCN(C(=O)Nc2ccc(NC(=O)N3CCCC(C(=O)N(CC)CC)C3)cc2)C1 (stereo not drawn)	-5%	19%	-21%	-13%	-3%	x
O=C(CN1CCN(C(=O)c2ccco2)CC1)N1CCc2[nH]c3ccccc3c2C1	-24%	26%	-15%	22µM*	-26%	-2
COc1cccc(CNCCO)c1OCc1ccc(Cl)cc1	-1%	34%	-12%	39%[59 µM]	-4%	-3
O=S(=O)(c1ccc(=S)[nH]c1)N1CCN(Cc2ccccc2)CC1	x	24%	-16%	x	u	6
COCCCn1c(=O)/c(=C\c2ccccc2OC(F)F)s/c1=C(/C#N)C(=O)NC(C)C	-9%	6%	-18%	12%[59 µM]	-18%	11
COc1cc(-c2noc(C)c2C#CC2(O)CCCCC2)cc(OC)c1OC	1%	51%	-3%	x	-3%	3
Cn1c(=O)c2[nH]c(N/N=C(/C#N)C(N)=O)nc2n(C)c1=O	u	-3%	-19%	14µM*	-2%	-29
COc1cccc(-c2cc(=O)c3cc(NC(=O)c4ccc(N(C)C)cc4)ccc3[nH]2)c1	79µM*	24%	-13%	32µM*	-15%	-22
Cc1cc(C)n(-c2ccc3nnc(C)n3n2)n1	-11%	33%	5%	4%	2%	4
O=C(CSc1n[nH]c(-c2ccccn2)n1)Nc1ccccc1F	4.5µM*	29%	2.5µM*	29%	-9%	4
Cc1ccc(Cn2c(C)c(CNCc3ccccc3F)c(C(=O)O)c2C)cc1	-16%	18%	-9%	4%[59 µM]	x	x
C/C(=N\NS(=O)(=O)c1ccc([N+](=O)[O-])cc1)c1ccc(NC(=O)c2ccco2)cc1	-10%	12%	-11%	35µM*	-9%	-10
Cc1ccc(S(=O)(=O)Nc2cccc3ccc(C)nc23)cc1	x	x	12%	x	x	x
Cc1cc(Nc2ccc(F)c(Cl)c2)n2nc(C)nc2n1	5%	23%	3%	u	0%	1
CCN(CC)c1ccc(C(=S)N2CCN(c3ccccc3)CC2)cc1	10µM*	u	-17%[11.4 µM]	11µM*	13µM*	7
COc1ccc(NC2CCN(C3CC(=O)N(c4ccc(F)c(Cl)c4)C3=O)CC2)cc1 (stereo not drawn)	45µM*	u	u	u	-12%	1
COc1ccc(S(=O)(=O)CCC(=O)N2CCN(c3ccc([N+](=O)[O-])cc3)CC2)cc1	-14%[57.1 µM]	-2%	-23%	17%	1%	5
Cn1nnnc1SCCNC(=O)C1CCC(=O)N(Cc2ccc(Cl)cc2)C1 (stereo not drawn)	1%	10%	-4%	x	-2%	1
CCOc1cc(C(=O)Nc2ncn[nH]2)cc(OCC)c1OCC	56µM*	10%	-33%	13%	-9%	-5
COc1ccc(S(=O)(=O)N2N=C(c3ccc(NS(C)(=O)=O)cc3)CC2c2ccco2)cc1 (stereo not drawn)	x	16%	-31%	u	-9%	0
CCOC(=O)CCCCC(=O)c1[nH]c(=O)[nH]c1CN1CCOCC1	16µM*	-37%	35µM*	u	2%	x
O=S(=O)(c1ccc(Br)cc1)N1CCC2(CC1)OCCO2	0%	18%	2%	x	-7%	-8
N#Cc1ccc[n+](CC(=O)c2ccc(NC(=O)c3ccccc3)cc2)c1	0%	46%	1%	45µM*	-6%	-12
CC(C(=O)O)C(=O)O	-4%	-18%	79µM*	10µM*	-8%	-18
